Source: ChEMBL document CHEMBL3988442, “University of Dundee, Small-Polar-MMV Screening Library” (2021)
For part of these data: Results with a measured potency or affinity are listed apart.

Assays:
Design in all cases: scale not given: direction of the effect not stated beside the values
[1] = target: Protein translocase subunit SecA (Escherichia coli (strain K12)) (UniProt P10408); assay: Assay to Identify E. coli SecA ATPase Inhibitors; type: functional; settings: 30 µM
[2] = target: T1, Ubiquitin-activating enzyme e1, putative (Leishmania donovani (strain BPK282A1)) (UniProt E9BSI1); assay: Leishmania donovani Ubiquitin Activating Enzyme (LdE1); type: functional; settings: 30 µM
T1 sequence (whole entry): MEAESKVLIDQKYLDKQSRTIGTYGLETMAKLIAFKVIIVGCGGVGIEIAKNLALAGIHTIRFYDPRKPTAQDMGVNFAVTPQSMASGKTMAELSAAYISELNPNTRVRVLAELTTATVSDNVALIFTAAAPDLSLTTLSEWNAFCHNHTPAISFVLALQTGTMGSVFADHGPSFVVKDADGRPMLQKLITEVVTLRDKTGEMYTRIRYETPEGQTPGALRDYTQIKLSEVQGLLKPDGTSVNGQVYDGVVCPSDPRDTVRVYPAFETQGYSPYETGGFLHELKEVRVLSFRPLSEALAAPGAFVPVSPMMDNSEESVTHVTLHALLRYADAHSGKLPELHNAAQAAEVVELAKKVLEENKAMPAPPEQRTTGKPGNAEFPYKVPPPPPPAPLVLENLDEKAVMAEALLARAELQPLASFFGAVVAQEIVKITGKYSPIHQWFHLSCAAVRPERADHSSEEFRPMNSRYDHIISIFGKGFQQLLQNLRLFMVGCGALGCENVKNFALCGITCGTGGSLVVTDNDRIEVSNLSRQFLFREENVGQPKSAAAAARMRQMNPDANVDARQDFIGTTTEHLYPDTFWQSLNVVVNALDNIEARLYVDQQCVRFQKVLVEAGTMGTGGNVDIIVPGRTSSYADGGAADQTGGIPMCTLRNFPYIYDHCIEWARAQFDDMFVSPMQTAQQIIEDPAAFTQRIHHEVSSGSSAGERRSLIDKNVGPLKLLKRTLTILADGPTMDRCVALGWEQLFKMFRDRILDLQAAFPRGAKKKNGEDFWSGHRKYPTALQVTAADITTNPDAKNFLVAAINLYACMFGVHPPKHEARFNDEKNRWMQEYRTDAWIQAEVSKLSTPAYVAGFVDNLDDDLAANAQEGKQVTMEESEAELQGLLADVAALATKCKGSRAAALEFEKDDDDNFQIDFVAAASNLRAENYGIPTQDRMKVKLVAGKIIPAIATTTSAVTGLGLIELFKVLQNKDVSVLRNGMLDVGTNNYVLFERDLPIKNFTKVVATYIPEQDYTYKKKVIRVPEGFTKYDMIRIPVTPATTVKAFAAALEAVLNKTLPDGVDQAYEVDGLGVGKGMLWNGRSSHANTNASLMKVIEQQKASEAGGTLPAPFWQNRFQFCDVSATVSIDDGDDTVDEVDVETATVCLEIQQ

[3] = target: Sialic acid-binding Ig-like lectin 9 (Homo sapiens) (UniProt Q9Y336); assay: Hs-Siglec9 ALPHAscreen SOP 20170721; settings: 10 µM
Trypanosoma cruzi = assay: Trypanosoma cruzi phosphomannomutase and mannose-1-phosphate guanylyltransferase assay; type: functional; settings: 10 µM
[4] = target: T2, Arginase-2, mitochondrial (Homo sapiens) (UniProt P78540); assay: in vitro enzyme assay to detect the production of urea directly proportional to the activity of Arginase II; type: functional; settings: 33.3 µM; also: in the data most compounds retested in dose-response had high values
T2 sequence (whole entry): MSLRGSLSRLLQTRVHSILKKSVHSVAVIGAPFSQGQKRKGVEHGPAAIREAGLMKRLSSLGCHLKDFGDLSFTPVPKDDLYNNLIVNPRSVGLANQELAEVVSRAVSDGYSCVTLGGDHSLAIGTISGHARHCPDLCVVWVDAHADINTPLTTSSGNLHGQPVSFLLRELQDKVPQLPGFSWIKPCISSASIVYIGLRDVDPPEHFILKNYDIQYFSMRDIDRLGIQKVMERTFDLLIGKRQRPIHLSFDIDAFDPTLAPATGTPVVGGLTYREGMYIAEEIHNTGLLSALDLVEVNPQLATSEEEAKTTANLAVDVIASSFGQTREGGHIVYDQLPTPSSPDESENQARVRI

[5] = target: T3, Proteasome subunit beta (Trypanosoma cruzi) (UniProt O96673); assay: Trypanosoma cruzi proteasome chymotrypsin-like activity (TcProtChymo) assay.; also: in the data most compounds retested in dose-response had high values; type: functional; settings: 9.37 µM
T3 sequence (whole entry): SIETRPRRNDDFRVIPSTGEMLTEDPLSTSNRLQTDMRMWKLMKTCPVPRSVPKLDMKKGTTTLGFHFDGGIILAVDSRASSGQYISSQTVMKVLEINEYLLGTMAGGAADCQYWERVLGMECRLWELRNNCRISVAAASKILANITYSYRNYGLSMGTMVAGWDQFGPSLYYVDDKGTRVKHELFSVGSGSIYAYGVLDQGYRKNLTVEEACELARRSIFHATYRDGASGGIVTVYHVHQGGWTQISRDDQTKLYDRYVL

Homo sapiens = organism: Homo sapiens; assay: To identify inhibition of the IFN signalling (Jak-Stat) pathway via expression of an eGFP reporter gene under the control of an IFN-stimulated response element (ISRE) containing MxA promoter.; type: functional; settings: 30 µM
[6] = target: T4, Tyrosyl-tRNA synthetase, putative (Trypanosoma cruzi (strain CL Brener)) (UniProt Q4DSP6); assay: Trypanosoma cruzi tyrosyl tRNA synthetase (TcYRS) _High Tyrosine SOP; type: functional; settings: 30 µM; also: in the data most compounds retested in dose-response had high values
T4 sequence (whole entry): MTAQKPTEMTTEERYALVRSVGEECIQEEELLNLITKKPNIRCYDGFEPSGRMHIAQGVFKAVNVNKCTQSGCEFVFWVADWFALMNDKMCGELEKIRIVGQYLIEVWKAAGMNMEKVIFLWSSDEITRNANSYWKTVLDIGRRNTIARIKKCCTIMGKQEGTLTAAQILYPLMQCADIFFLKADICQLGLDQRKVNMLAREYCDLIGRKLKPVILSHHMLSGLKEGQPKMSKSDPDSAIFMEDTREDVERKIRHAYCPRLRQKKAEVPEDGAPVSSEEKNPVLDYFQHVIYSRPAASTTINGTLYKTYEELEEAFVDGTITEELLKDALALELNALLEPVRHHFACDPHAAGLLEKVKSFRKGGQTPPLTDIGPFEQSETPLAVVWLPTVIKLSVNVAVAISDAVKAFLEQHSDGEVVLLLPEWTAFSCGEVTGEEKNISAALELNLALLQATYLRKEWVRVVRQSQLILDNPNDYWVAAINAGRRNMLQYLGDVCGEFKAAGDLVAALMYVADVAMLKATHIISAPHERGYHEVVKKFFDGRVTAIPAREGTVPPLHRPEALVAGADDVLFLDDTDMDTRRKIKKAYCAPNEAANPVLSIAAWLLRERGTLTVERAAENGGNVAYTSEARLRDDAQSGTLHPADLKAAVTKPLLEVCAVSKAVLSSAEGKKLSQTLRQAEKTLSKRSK

[7] = target: T4, Tyrosyl-tRNA synthetase, putative (Trypanosoma cruzi (strain CL Brener)); assay: Trypanosoma cruzi tyrosyl tRNA synthetase (TcYRS) SOP; type: functional; settings: 30 µM
[8] = target: Chromo domain-containing protein 1 (Saccharomyces cerevisiae (strain ATCC 204508 / S288c) (Baker's yeast)) (UniProt P32657); assay: ScCHD-1 Enzyme Inhibition Assay; type: functional; settings: 30 µM; also: in the data most compounds retested in dose-response had high values
Chain of Chromo domain-containing protein 1 (Saccharomyces cerevisiae (strain ATCC 204508 / S288c) (Baker's yeast)) (P32657 whole entry, the tested form may be a part): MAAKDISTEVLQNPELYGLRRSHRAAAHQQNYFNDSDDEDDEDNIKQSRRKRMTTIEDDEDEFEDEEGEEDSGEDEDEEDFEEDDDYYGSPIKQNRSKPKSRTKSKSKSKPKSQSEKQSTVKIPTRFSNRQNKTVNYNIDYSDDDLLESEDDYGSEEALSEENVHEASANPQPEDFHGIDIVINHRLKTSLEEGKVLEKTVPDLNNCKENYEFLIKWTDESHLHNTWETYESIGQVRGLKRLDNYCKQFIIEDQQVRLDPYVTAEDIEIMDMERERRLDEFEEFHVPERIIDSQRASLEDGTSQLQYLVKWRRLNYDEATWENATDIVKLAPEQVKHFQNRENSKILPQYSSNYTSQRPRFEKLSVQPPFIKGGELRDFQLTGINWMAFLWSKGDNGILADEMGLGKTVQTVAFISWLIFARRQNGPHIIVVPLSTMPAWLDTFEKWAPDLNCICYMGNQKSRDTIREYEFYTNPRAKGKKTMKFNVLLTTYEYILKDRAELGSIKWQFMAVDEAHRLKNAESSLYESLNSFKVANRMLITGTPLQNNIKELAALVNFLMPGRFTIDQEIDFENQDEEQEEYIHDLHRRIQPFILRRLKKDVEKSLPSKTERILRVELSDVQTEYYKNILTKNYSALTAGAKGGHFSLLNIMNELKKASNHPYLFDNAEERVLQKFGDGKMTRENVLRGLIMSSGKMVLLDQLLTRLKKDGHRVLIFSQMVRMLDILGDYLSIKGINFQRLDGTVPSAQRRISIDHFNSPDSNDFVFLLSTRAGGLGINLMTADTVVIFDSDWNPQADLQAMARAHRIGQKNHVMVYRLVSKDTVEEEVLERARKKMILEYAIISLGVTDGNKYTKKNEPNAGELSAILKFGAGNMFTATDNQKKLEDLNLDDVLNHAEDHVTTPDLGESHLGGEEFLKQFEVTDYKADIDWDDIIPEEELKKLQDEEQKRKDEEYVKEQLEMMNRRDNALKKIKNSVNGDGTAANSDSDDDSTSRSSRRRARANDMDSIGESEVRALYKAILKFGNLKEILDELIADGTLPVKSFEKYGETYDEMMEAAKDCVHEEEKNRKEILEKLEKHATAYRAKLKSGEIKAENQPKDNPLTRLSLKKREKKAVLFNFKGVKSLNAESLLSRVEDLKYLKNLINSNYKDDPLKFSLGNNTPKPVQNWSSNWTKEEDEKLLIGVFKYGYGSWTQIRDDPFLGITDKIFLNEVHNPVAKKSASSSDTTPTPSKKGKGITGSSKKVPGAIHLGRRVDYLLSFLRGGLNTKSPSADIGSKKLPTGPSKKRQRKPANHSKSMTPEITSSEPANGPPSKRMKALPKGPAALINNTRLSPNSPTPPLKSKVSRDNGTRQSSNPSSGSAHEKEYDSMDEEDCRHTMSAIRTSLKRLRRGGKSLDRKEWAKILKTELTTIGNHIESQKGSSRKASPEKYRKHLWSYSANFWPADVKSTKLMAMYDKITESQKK

Chain of Sialic acid-binding Ig-like lectin 9 (Homo sapiens) (Q9Y336 whole entry): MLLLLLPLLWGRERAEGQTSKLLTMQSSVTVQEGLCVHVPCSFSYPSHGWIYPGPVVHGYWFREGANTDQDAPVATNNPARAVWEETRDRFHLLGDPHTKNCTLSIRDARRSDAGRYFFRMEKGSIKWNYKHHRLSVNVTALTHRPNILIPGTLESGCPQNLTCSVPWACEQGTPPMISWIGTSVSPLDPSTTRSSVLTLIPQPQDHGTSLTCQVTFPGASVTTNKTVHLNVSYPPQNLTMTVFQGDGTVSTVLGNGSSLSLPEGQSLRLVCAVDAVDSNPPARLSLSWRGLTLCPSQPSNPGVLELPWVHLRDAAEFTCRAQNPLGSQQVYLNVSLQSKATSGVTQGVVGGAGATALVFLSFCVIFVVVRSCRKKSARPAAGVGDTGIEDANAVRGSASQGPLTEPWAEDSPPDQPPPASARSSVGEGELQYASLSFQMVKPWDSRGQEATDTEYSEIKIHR
Chain of Protein translocase subunit SecA (Escherichia coli (strain K12)) (P10408 whole entry): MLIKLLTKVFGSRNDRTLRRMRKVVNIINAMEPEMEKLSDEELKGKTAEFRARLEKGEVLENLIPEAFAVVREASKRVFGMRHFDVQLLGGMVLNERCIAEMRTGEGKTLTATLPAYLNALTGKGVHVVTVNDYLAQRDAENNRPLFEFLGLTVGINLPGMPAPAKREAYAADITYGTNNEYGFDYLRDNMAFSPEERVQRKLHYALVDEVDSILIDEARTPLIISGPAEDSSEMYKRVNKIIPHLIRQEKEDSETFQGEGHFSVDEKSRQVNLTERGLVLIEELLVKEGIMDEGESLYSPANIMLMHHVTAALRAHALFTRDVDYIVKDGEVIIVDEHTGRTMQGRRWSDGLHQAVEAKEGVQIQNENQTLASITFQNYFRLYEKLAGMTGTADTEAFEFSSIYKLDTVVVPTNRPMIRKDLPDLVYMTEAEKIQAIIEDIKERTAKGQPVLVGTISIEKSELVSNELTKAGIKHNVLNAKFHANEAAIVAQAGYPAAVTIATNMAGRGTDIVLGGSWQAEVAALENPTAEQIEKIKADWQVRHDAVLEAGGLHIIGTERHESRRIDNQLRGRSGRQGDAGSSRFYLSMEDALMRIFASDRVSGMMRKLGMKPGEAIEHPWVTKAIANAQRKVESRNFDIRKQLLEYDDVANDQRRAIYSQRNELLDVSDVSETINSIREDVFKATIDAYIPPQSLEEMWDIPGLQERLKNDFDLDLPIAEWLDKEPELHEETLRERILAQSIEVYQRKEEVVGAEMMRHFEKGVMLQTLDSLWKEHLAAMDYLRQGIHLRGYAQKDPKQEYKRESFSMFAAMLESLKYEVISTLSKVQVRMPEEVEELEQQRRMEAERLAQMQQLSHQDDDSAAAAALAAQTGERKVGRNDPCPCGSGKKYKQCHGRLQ

Row | Compound | Percent Effect [1] [%] | Percent Effect [2] [%] | Percent Effect [3] [%] | Percent Effect (Trypanosoma cruzi) [%] | Percent Effect [4] [%] | Percent Effect [5] [%] | Percent Effect (Homo sapiens) [%] | Percent Effect [6] [%] | Percent Effect [7] [%] | Percent Effect [8] [%]
1 | COc1ccc(F)cc1C(C)NC(=O)Cn1ccc(=O)n(C)c1=O (stereo not given) | 2.28 | 13 | 2.06 | 2.05 | 5.94 | 9.82 | -0.632 | 9.8 | 21.2 | -4.5
2 | Cc1noc(C)c1CC(=O)OCC(=O)N1CCc2sccc2C1 | -3.42 | 18.7 | 0.304 | 0.201 | -3.99 | 14.3 | 12.1 | 6.84 | 23.1 | -8.07
3 | CCn1nc2c(cc1=O)CN(Cc1nc(-c3ccsc3)no1)CC2 | -2.79 | 0 | 3.78 | -0.282 | 6.56 | 4.18 | 27.8 | 4.31 | 6.02 | -6.49
4 | Cc1cccnc1CNCC1(O)CCCN(CC2CCCCC2)C1=O (stereo not given) | -6.4 | 0 | -1.52 | -2.04 | -3.85 | 3.25 | 1.47 | 7.98 | 17.1 | 0.826
5 | Cc1nc(N2CCCC2)nc2c1CN(C(=O)N1CCOCC1)CC2 | -4.38 | 14.3 | 1.78 | 0.75 | 3.2 | 15.9 | 1.81 | 10.6 | 15 | -9.99
6 | O=C(c1cc(C2CC2)[nH]n1)N1CCCC(n2cncn2)C1 (stereo not given) | -2.3 | 7.69 | -12.5 | 4.6 | 1.23 | 8.11 | -13.2 | 2.39 | 10.8 | -2.79
7 | Cn1cc(CN2CCCN(C(=O)c3cc[nH]n3)CC2)cn1 | -1.81 | 5.13 | -4.2 | 4.22 | -0.41 | -6.57 | 23.7 | 0.478 | 13.2 | -1.64
8 | CCc1[nH]ncc1C(=O)N1CCCC(n2ccnc2C(C)C)C1 (stereo not given) | -3.48 | 13.3 | 5.91 | 0 | 0.887 | 0.763 | 25.5 | 3.68 | 10.3 | -5.4
9 | Cc1occc1C(=O)N1CC[C@@H](N2CCOCC2)[C@@H]1Cc1ccccc1 | -6.37 | 11.7 | 1.96 | 0.876 | -2.83 | 7.33 | 0.411 | 8.95 | 15.4 | -4.72
10 | CCC(=O)N1CCCC1c1nccnc1Nc1nc(C)cc(C)n1 (stereo not given) | -0.0687 | 14.7 | 0.282 | 0.789 | 2.21 | 15.8 | 6.52 | 2.12 | 7.5 | -21.6
11 | COc1ncccc1CNC(=O)c1cccc(C)n1 | -0.149 | 23.1 | -18.5 | 6.1 | -5.74 | 18.5 | 18.5 | 6.22 | 22.9 | -3.56
12 | O=C1CC2(CCN(S(=O)(=O)c3cccs3)C2)CN1c1ccccc1 (stereo not given) | -4.36 | 9.09 | 0.409 | -2.81 | 3.65 | 2.83 | 8.75 | -1.93 | -2.5 | -2.17
13 | COc1ccc(CN2CCC3(CC2)CCN(CC2CC2)C3=O)cc1 | -3.5 | 19.5 | 0.146 | -3.56 | 4.57 | 3.18 | 4.44 | 4.83 | 2.5 | -2.76
14 | CN(CC(=O)N1CCCN(Cc2cscn2)CC1)c1cnccn1 | 0.471 | -18.2 | 7.79 | -4.29 | -3.07 | 0.351 | 9.75 | 0 | 4.71 | 5.41
15 | COc1ccc(CN2CCC3(CC(Nc4ccncn4)C3)C2)c(OC)c1 (stereo not given) | -3.35 | 9.33 | 5.58 | -2.76 | -3.54 | 8.21 | 5.35 | 5.29 | 7.5 | -20.7
16 | O=C(Cc1n[nH]c2ccccc12)N1CCC(Nc2cccnn2)CC1 | -6.35 | 10.4 | 4.16 | 3.36 | -7.58 | 13.2 | -4.05 | 5.88 | 11.8 | -9.11
17 | Cc1cc(C2CCCN(C(=O)c3c(C)nn4cccnc34)C2)n[nH]1 (stereo not given) | -3.7 | 8 | 6.1 | -2.21 | 0.444 | 6.7 | 9.89 | 2.63 | 5.13 | -4.49
18 | COc1ccc(C[C@H]2CN(C(=O)c3ccncc3)CC[C@@H]2OC)cc1 | -3.87 | 11.7 | 0.155 | -6.57 | -11.4 | 6.61 | 11.4 | -2.9 | -2.5 | -10.3
19 | O=C(NCc1cc[nH]n1)NCC(O)c1ccc(F)cc1F (stereo not given) | -0.475 | 8 | -0.795 | -4.82 | -0.444 | 7.38 | -4.21 | 5.79 | 10.3 | -7.37
20 | Cc1cc2c(=O)n3c(nc2s1)CCN(Cc1cnc(C(C)C)nc1)CC3 | -1.05 | 4 | -0.31 | -7.69 | 3.98 | 5.91 | 28.4 | 0 | 5 | -25.8
21 | CN(C)C(=O)CCC(=O)NCc1cccnc1-n1cnc2ccccc21 | -4.75 | -2.7 | -1.92 | -1.46 | -9.44 | -1.03 | -10.5 | 1.6 | -2.44 | 0.948
